# According to PubChem BioAssay (EPA / NIEHS):
# The source made the active and inactive calls. The calls were made as follows: active = hit-call score of the fitted dose curve at least 0.9, where 1 is the maximum; inactive = score below 0.9. Peptide text beside a SMILES is read from it.
# Target: Signal transducer and activator of transcription 3 (Homo sapiens) (UniProt P40763)
# Test: ATG_STAT3_CIS: Attagene CIS-FACTORIAL HepG2 Assay for human Signal Transducer and Activator of Transcription 3 (STAT3) (AID 2282963)
# Settings: HepG2, Attagene cis-factorial STAT3 reporter transcription; actives raise or lower the signal
# Protocol: ATG_CIS is a cell-based, multiplexed-readout assay that uses HepG2, a human liver cell line, with measurements taken at 24 hours after chemical dosing in a 24-well plate.ATG_STAT3_CIS is one of 52 assay component(s) measured or calculated from the ATG_CIS assay. It is designed to make measurements of mRNA induction, a form of inducible reporter, as detected with fluorescence intensity signals by Reverse transcription polymerase chain reaction (RT-PCR) and Capillary electrophoresis technology.Data from the assay component ATG_STAT3_CIS was analyzed into 1 assay endpoint. This assay endpoint, ATG_STAT3_CIS, was analyzed with bidirectional fitting relative to DMSO as the negative control and baseline of activity. Using a type of inducible reporter, measures of mRNA for gain or loss-of-signal activity can be used to understand the reporter gene at the transcription factor-level as they relate to the gene STAT3. Furthermore, this assay endpoint can be referred to as a primary readout, because this assay has produced multiple assay endpoints where this one serves a reporter gene function. To generalize the intended target to other relatable targets, this assay endpoint is annotated to the dna binding intended target family, where the subfamily is stat protein.
# Human liver HepG2 cells are transiently transfected with multiple reporter transcription units (MRTUs) in 6-well plates using FuGene 6 reagent (Roche; 3 ml FuGene/1 mg DNA). The MRTU constructs are regulated by a cis-regulating element (promoter). […] A major difference between the CIS and TRANS system is that in CIS activities of endogenous TFs are measured, whereas the TRANS assay evaluates changes in activities of exogenous, chimeric NR-Gal4 proteins. […] At the end of 24 hour incubation, total RNA was isolated using TriZol reagent (Invitrogen). The isolated RNA is then reverse-transcribed using oligo(dT) primer and Mo-MLV reverse transcriptase (Invitrogen) with DNAse I (Ambion) treatment for 30 min. The one-tenth of the produced cDNA was amplified by PCR using Taq DNA polymerase (Invitrogen) and two reporter sequence-specific primers. The PCR products were fluorescently labeled by primer extension with 6-arboxyfluorescein (6-FAM) 5'-labeled reporter sequence-specific primer (2 min at 95 C, 20 s at 68 C and 10 min at 72 C) and these products were digested with 5U of HpaI (New England Biolabs) for 2h at 37 C. The fragments were purified using Qiaquick PCR columns (Qiagen), analyzed on an ABI 3130xL genetic analyzer (Applied Biosystems) with peak positions identified by using a set of X-rhodamine (ROX)-labeled MapMarker1000 molecular weight standards (BioVentures). The raw capillary electrophoresis data was processed using Attagraph software (Attagene).
# Sequence of Signal transducer and activator of transcription 3 (Homo sapiens) (P40763 whole entry, looked up): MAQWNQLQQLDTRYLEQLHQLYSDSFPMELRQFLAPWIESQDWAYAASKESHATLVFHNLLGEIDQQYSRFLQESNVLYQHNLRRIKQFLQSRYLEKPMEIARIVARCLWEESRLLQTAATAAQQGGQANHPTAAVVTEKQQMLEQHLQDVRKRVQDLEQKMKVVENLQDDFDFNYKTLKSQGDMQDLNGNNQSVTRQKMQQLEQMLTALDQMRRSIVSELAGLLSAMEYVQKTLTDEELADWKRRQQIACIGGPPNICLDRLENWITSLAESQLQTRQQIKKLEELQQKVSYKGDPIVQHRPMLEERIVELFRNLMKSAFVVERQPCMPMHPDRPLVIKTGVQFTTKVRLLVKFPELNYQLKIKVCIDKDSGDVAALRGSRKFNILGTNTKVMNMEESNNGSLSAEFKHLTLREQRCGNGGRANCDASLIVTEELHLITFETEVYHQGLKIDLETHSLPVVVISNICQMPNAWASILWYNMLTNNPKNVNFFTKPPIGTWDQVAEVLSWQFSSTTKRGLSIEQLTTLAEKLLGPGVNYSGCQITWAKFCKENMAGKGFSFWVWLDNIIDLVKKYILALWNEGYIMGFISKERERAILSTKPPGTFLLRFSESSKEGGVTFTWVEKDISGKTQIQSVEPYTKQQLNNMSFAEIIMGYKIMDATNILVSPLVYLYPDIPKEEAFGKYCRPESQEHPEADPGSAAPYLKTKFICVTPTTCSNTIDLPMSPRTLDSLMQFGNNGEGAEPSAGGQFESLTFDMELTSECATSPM
Compound,outcome,AC50
Nc1ccc(C(=O)O)cc1,inactive,
CC(C)c1ccc(O)c(C(C)C)c1,inactive,
CCCCCCCCCCCCc1ccc(O)cc1,inactive,
Cn1cccc1,inactive,
NC(=O)Nc1ccccc1,inactive,
CC/C=C\C/C=C\C/C=C\CCCCCCCC(=O)OC,inactive,
CCCCNS(=O)(=O)c1ccccc1,inactive,
COC(=O)[C@H](Cc1ccccc1)NC(=O)[C@@H](N)CC(=O)O (H-Asp-Phe-OMe),inactive,
C1CCSC1,inactive,
O=C(O)CC(C(=O)O)S(=O)(=O)O (stereo not given),inactive,
CC(C)(CO)C(O)C(=O)NCCCO (stereo not given),inactive,
O=C(C=Cc1ccccc1)OCCc1ccccc1,inactive,
CCCC/C=C/C=C\C=O,inactive,
COc1ccc(C(=O)/C(Br)=C\C(=O)O)cc1,inactive,
C=C(C)C(=O)OCC(O)COc1ccc(C(C)(C)c2ccc(OCC(O)COC(=O)C(=C)C)cc2)cc1 (stereo not given),inactive,
CCCCCCCCCCCCCc1ccccc1,inactive,
C=C(C)C1CC=C(C)CC1 (stereo not given),inactive,
COc1nccnc1CC(C)C,inactive,
CC1=CC(C)C(C=O)CC1 (stereo not given),inactive,
C=CC(C)(O)CC/C=C(\C)CC (stereo not given),inactive,

Compound,outcome,AC50
C[N+](C)(C)CCCNS(=O)(=O)C(F)(F)C(F)(F)C(F)(F)C(F)(F)C(F)(F)C(F)(F)C(F)(F)C(F)(F)F,inactive,
CCCCOCC(C)O (stereo not given),inactive,
C=CCOC(=O)c1ccc(C(=O)OCC=C)c(C(=O)OCC=C)c1,inactive,
CCCSSCCC,inactive,
O=C1CCCCCCCCCCCN1,inactive,
Cc1ccc([N+](=O)[O-])cc1N,inactive,
CCOC(=O)C1=NN(c2ccc(Cl)cc2Cl)C(C)(C(=O)OCC)C1 (stereo not given),inactive,
Nc1nc(N)nc(-c2ccccc2)n1,inactive,
CC1(C)CC(O)CC(C)(C)N1[O],inactive,
CC(=O)OCc1ccccc1,inactive,
c1ccc2c(c1)[nH]c1ccccc12,inactive,
C=CC(C)(CCC=C(C)C)OC(=O)C=Cc1ccccc1 (stereo not given),inactive,
CCCCCCO,inactive,
CC(C)CCOCc1ccccc1,inactive,
CCCCOC(=O)CCC(C)=O,inactive,
C=C[Si](OCCOC)(OCCOC)OCCOC,inactive,
Oc1ccc(-c2ccccc2)c(Cl)c1,,54.5 µM (active)
CC(=O)OC(C)c1ccccc1 (stereo not given),inactive,
COC(=O)C=Cc1ccccc1,inactive,
CC(=O)/C=C/C1C(C)=CCCC1(C)C (stereo not given),inactive,
